For 20 compounds, Potency and outcome results are on record in PubChem BioAssay (NCATS).

Results filed as inconclusive are left out. Entries that show only a call come without a potency. Active and inactive are the calls of the source. The call rests on the fitted dose curve; in most records, active means well fitted curve in the direction sought with a large enough effect; inconclusive means small, poorly fitted or top-dose-only effect, or another doubt; inactive means no such curve, though single readings can be large; an effect the other way counts as inactive or inconclusive.

The target in assay [1] is Glutathione peroxidase 1 (Homo sapiens) (UniProt P07203). Kind of assay: Primary qHTS Assay for Inhibitors of Recombinant Selenoprotein Glutathione Peroxidase 1 (GPX1) (AID 1845191). Further: nearly all actives have a fitted effect of over 65% in size. Put shortly: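 Recombinant GPX1 (10 nM final) was preincubated with compound for 30 min at room temperature, then reacted with 1 mM GSH, 0.5 mM CHP, 0.5 mM NADPH and 100 nM glutathione reductase; NADPH fluorescence (340/450 nm) was read at 0 and 15 min.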
In general terms: Quantitative high-throughput screening tests each substance at several concentrations.

In assay [2] the target is Phospholipid hydroperoxide glutathione peroxidase GPX4 (Homo sapiens) (UniProt P36969). Kind of assay: Primary qHTS Assay for Inhibitors of Recombinant Selenoprotein Glutathione Peroxidase 4 (GPX4) (AID 1845192). Further: nearly all actives have a fitted effect of over 65% in size. The method in brief: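 GR-coupled readout: 100 nM GR, 1 mM GSH, 0.5 mM NADPH; NADPH fluorescence (ex 340/em 450 nm) read at t=0 and after 15 min RT. GPX4 200 nM, preincubated 30 min with compound; substrate 0.5 mM CHP.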

Assay [3] addresses Metallo-beta-lactamase type 2 (Klebsiella pneumoniae) (UniProt C7C422). Kind of assay: qHTS to identify inhibitors of the New Delhi Metallo-beta-lactamase (NDM): assay validation screen against the NCATS LOPAC Collection (AID 1794843).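 Further: nitrocefin turnover by NDM-1 measured as 485 nm absorbance at plateau; series mostly up to about 38 µM.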 Put shortly: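 Nitrocefin hydrolysis (50 uM substrate stock) by NDM-1, 2 nM final, was followed by 485 nm absorbance after compound preincubation; buffer was 50 mM HEPES pH 7.0, 1 uM ZnSO4, 0.01% Tween20.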

Assay [4] deals with Nuclear receptor subfamily 1 group I member 3 (Homo sapiens) (UniProt Q14994). Kind of assay: Primary qHTS for antagonist of constitutive androstane receptor (CAR) against the NCATS DSHEA and TCM libraries (AID 1794836). Further: series mostly up to about 40 µM. Put shortly: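 HepG2 cells stably carrying hCAR and a CYP2B6 luciferase reporter (2,500 cells/well) attached for 5 h, then received compounds with 48 uM CITCO for 24 h at 37C. ONE-Glo luminescence read antagonism; CellTiter-Fluor (405/540 nm) gave viability.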

Assay [5] deals with Luciferin 4-monooxygenase (Photinus pyralis) (UniProt P08659). Kind of assay: Primary firefly luciferase (FLuc) qHTS assay for identification of artifact compounds. (AID 1845220). Further: series mostly up to about 54 µM; nearly all actives have a fitted effect of over 60% in size. The settings on record: outcome: dose series up to 54.1 µM unless noted. The method in brief:
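Reaction readout was CCD-imaged luminescence, taken 5 min after adding 10 nM purified firefly enzyme to compound-treated wells holding 10 uM luciferin and ATP in pH 7.6 buffer.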

The nature of assay [6]: Primary fluorescence-based thiol-reactive (MSTI) qHTS assay for identification of artifact compounds. (AID 1845221).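 Further: series mostly up to about 54 µM; thiol-reactive compounds lower the probe fluorescence signal; nearly all actives have a fitted effect of over 65% in size.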 Put shortly: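 Reactivity toward the thiol probe MSTI (4 uM) is scored by fluorescence at Ex/Em 525/598 nm after 1 h at room temperature. Acetyl-MSTI and MSTI define the activity scale.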
Assay [7] is described as follows: Primary redox qHTS assay for identification of artifact compounds. (AID 1845223). Put shortly: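 Amplex Red (25 uM) and HRP (250 mU/mL) in HBSS, with compounds for 15 min, then 250 uM DTT for 30 min, room temperature, dark. Fluorescence 525/598 nm read; normalized to DMSO and 10 uM DA3003; Hill fit.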
The nature of assay [8]: Quantitative High-Throughput drug screen in 47 multiple myeloma cell lines against the NCATS MIPE library collection: FR4_PLB cell viability assay (AID 1918924; further: nearly all actives have a fitted effect of over 35% in size). The method in brief:
(§1)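 Viability readout: CellTiter-Glo luminescence following 5 min room-temperature incubation with reagent. Prior exposure: 48 h, 37C, humidified 5% CO2, 500 cells per well.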

Assay [9] can be described thus: Quantitative High-Throughput drug screen in 47 multiple myeloma cell lines against the NCATS MIPE library collection: EJM_DSMZ cell viability assay (AID 1918926; further: nearly all actives have a fitted effect of over 30% in size). Put shortly: as §1
A short description of assay [10]: Quantitative High-Throughput drug screen in 47 multiple myeloma cell lines against the NCATS MIPE library collection: AMO1_DSMZ cell viability assay (AID 1918927; further: nearly all actives have a fitted effect of over 30% in size). Put shortly:
as §1

Assay [11] can be described thus: Quantitative High-Throughput drug screen in 47 multiple myeloma cell lines against the NCATS MIPE library collection: ARP1_JJKsccF8 cell viability assay (AID 1918928; further: nearly all actives have a fitted effect of over 40% in size; further: potency means the concentration at half of the fitted maximal effect). The method in brief: (§2)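 Luminescence from CellTiter-Glo, taken after 5 min at room temperature, reports cellular ATP as viability. Cells (500 per well) had been treated 48 h at 37 °C with MIPE 4.0 compounds, scaled between DMSO and medium-only controls.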

Assay [12] in a line: Quantitative High-Throughput drug screen in 47 multiple myeloma cell lines against the NCATS MIPE library collection: Karpas620_DSMZ cell viability assay (AID 1918959). Further: nearly all actives have a fitted effect of over 30% in size. Put shortly: as §1
A short description of assay [13]: Quantitative High-Throughput drug screen in 47 multiple myeloma cell lines against the NCATS MIPE library collection: JIM3_ECACC cell viability assay (AID 1918963; further: nearly all actives have a fitted effect of over 35% in size). The method in brief:
as §1

Assay [14] in a line: Quantitative High-Throughput drug screen in 47 multiple myeloma cell lines against the NCATS MIPE library collection: Delta47_JCRB cell viability assay (AID 1918925; further: nearly all actives have a fitted effect of over 45% in size). The method in brief:
as §1

The nature of assay [15]: Quantitative High-Throughput drug screen in 47 multiple myeloma cell lines against the NCATS MIPE library collection: ARD_JJKsccE7 cell viability assay (AID 1918929). Put shortly:
as §1

Assay [16] can be described thus: Quantitative High-Throughput drug screen in 47 multiple myeloma cell lines against the NCATS MIPE library collection: KMM1_JCRB cell viability assay (AID 1918960). Further: nearly all actives have a fitted effect of over 30% in size. The method in brief:
as §2

Phospholipid hydroperoxide glutathione peroxidase GPX4 (Homo sapiens), sequence (P36969 whole entry, looked up): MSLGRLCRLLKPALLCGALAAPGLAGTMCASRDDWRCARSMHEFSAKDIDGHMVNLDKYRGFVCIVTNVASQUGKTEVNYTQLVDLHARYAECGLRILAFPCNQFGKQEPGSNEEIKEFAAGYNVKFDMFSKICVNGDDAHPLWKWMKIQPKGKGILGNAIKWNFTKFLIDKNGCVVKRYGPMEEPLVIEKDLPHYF
Glutathione peroxidase 1 (Homo sapiens), sequence (P07203 whole entry, looked up): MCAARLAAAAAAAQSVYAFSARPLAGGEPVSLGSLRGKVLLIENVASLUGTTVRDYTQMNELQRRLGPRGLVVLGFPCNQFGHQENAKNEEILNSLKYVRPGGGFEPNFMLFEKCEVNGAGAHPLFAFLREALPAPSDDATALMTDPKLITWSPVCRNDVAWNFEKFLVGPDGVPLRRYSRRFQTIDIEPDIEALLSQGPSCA
Metallo-beta-lactamase type 2 (Klebsiella pneumoniae), sequence (C7C422 whole entry, looked up): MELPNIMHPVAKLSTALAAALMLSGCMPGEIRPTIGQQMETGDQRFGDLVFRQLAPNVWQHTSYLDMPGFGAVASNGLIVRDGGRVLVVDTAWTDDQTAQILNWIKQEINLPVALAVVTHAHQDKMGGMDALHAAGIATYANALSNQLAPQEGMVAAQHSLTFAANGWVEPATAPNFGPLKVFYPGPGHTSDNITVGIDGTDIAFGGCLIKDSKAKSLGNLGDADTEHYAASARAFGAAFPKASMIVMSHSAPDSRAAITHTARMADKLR
Nuclear receptor subfamily 1 group I member 3 (Homo sapiens), sequence (Q14994 whole entry, looked up): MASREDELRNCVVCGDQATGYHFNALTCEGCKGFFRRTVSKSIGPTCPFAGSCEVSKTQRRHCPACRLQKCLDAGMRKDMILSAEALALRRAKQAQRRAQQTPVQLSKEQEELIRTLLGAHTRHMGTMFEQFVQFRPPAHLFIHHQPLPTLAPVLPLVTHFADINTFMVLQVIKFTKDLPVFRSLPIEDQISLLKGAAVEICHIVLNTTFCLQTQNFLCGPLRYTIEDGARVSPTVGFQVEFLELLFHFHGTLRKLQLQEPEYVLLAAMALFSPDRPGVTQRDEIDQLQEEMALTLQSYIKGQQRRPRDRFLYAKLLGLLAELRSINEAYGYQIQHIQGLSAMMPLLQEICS

For `CCC(CC)(CNC(=O)CCCO)c1cccc(OC)c1`, the Potency entry in [1] and in assay [2] was “inactive” each time.

Regarding `C[C@]12CC[C@H]3[C@@H](CCC4=CC(=O)CC[C@@H]43)[C@@H]1CC[C@@H]2OC(=O)CCC1CCCCC1`, the Potency result in assay [1] was “inactive”.

For `CC(C)(C)NCC(O)c1ccccc1Cl` (stereo unspecified), the call in [3] was inactive. The Potency entry in assay [1] and in [2] was “inactive” throughout.

As for `COc1cccc2c1C(=O)c1c(O)c3c(c(O)c1C2=O)C[C@@](O)(C(=O)CO)CC3OC1CC(N2CCOC(OC)C2)C(O)C(C)O1` (stereo partly specified), the Potency result in [1] was “inactive”.

As to `O=C(O)c1cc(O)c(O)c(O)c1`, the call in assay [4] was inactive.

With `COc1c2c(cc3c1OCO3)CCN(C)C2`, the Potency entry in [1] and in assay [2] was “inactive” in each case.

As to `O=C1OC(c2ccc(O)c(S(=O)(=O)O)c2)(c2ccc(O)c(S(=O)(=O)O)c2)c2c(Br)c(Br)c(Br)c(Br)c21`, the Potency entry in assay [1] is “inactive”.

`CC(C)=CCC[C@@](C)(O)[C@H]1CC=C(C)CC1`: the call in assay [4] was inactive.

On to `CCCCCCCCCCCCCCCC(=O)O`, for which the call in assay [4] was inactive.

Turning to `C[C@]12CC[C@H]3[C@@H](CCC4=CC(=O)CC[C@@H]43)[C@@H]1CC[C@@H]2OC(=O)CCc1ccco1`, the Potency entry in assay [1] and in assay [2] was “inactive” throughout.

`Nc1ccc(C(=O)O)cc1`: in assay [4], the call was inactive.

As to `C=CCc1ccc(O)c(OC)c1`, the call in assay [4] was inactive.

For the compound `COP(=S)(OC)Oc1ccc(SC)c(C)c1`, the Potency result in assay [1] and in assay [2] was “inactive” throughout.

`CC(NC(C)(C)C)C(=O)c1cccc(Cl)c1` (stereo unspecified): the outcome in assay [3], in [5], in [6] and in [7] was inactive. The Potency entry in [1], in assay [2], in assay [8], in assay [9], in assay [10] and in assay [12] was “inactive” each time. In addition, the Potency entry in [13] was “inactive”. For the same compound, the Potency in assay [11] was 13.2 µM (active).

Regarding `c1ccc2c(c1)sc1ccccc12`, the Potency entry in assay [1] and in assay [2] was “inactive” throughout.

As for `C=CCC1(C(C)CC)C(=O)NC(=O)NC1=O` (stereo unspecified), the Potency result in assay [1] and in assay [2] was “inactive” in each case.

Consider `O=C(CCCN1CCC2(CC1)C(=O)NCN2c1ccccc1)c1ccc(F)cc1`, for which the call in [3] was inactive. The Potency result in assay [1] and in [2] was “inactive” each time.

With `COc1ccc2c(c1OC)C(=O)O[C@H]2[C@@H]1c2cc3c(cc2CCN1C)OCO3`, the outcome in [3] was inactive. Further, the Potency entry in assay [1] and in assay [2] was “inactive” each time.

Turning to `CCC1(c2ccc(N)cc2)CCC(=O)NC1=O` (stereo unspecified), the call in assay [3] was inactive. Further, the Potency entry in assay [1], in [2], in assay [8], in assay [14], in assay [9] and in assay [10] was “inactive” in each case. Also, the Potency result in [11], in assay [15], in [12], in assay [16] and in assay [13] was “inactive” throughout.

With `Cc1ncsc1CCCl`, in [3], the call was inactive. The Potency result in assay [1] and in assay [2] was “inactive” throughout.
